Records with an inconclusive call do not appear. The source made the active and inactive calls. Unless noted, calls follow the shape of the dose curve; as a rule, active = well fitted curve in the direction sought with a large enough effect; inconclusive = small, poorly fitted or top-dose-only effect, or another doubt; inactive = no such curve, though single readings can be large; an effect the other way counts as inactive or inconclusive.
Experiments:
[1] = Validation screen for small molecules that induce DNA re-replication in SW480 colon adenocarcinoma cells (AID 504364)
Method in brief: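 Hoechst-stained SW480 nuclei, imaged at 405 nm excitation after 48 hr compound exposure, were counted for elevated DNA content as the re-replication signal.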

[2] = target: Peptidyl-prolyl cis-trans isomerase NIMA-interacting 1 (Homo sapiens) (UniProt Q13526); experiment: qHTS Validation Assay to Find Inhibitors of Pin1 (AID 504536; active = well fitted inhibition curve with a large enough effect in the polarisation, with a control signal flat, not every such curve was filed as active; the % refers to the polarisation)
Method in brief: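 Fluorescence polarization competition: compounds (titration) displace HiFluor-488-labeled Pin1-1b peptide from Pin1 (0.3 uM final) in pH 7.5 HEPES buffer with DTT, 10 min at room temperature; %Activity normalized to no-enzyme wells, curves fitted.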

[3] = target: Phosphoglycerate kinase, glycosomal (Trypanosoma brucei brucei) (UniProt P07378); experiment: qHTS Validation Assay to Find Inhibitors of Phosphoglycerate Kinase (AID 504547)
Method in brief: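 Compounds are pinned into the substrate/PGK mixture, and GAPDH (100nM final) is added to start the reaction by producing 1,3-BPG. After 60 minutes at room temperature, Kinase-Glo Plus is added and luminescence is measured 10 minutes later.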

[4] = target: phosphoglycerate mutase (Leishmania major) (UniProt Q4Q090); experiment: qHTS Validation Assay to Find Inhibitors of Phosphoglycerate Mutase (AID 504548); conditions: Potency: inhibition qHTS; also: series mostly up to about 58 µM
Method in brief: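 Luminescent end-point read-out via Kinase-GloPlus after a 10-minute development. Reaction: 1.25nM Leishmania major PGAM with substrate and compound, 45 minutes at room temperature in TEA buffer (pH 7.6) with MgCl2 and Tween-20.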

[5] = target: Ubiquitin carboxyl-terminal hydrolase 1 (Homo sapiens) (UniProt O94782); experiment: Inhibitors of USP1/UAF1: Pilot qHTS (AID 504865);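 also: rhodamine fluorescence freed from ubiquitin-rhodamine substrate followed over time; top concentration of the series differs between compounds; nearly all actives have a fitted effect of over 35% in size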
Method in brief: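 USP1/UAF1 complex (1nM) preincubated with compound 15 min at room temperature, then Ub-Rho substrate (150nM final) added. Fluorescence read kinetically at 480/540 nm, 6 reads every 60 seconds. Buffer: 50mM HEPES pH 7.8, 0.5mM EDTA, 0.1 mg/ml BSA, 1mM TCEP, 0.01% Tween-20.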

[6] = qHTS for Inhibitors of ATXN expression: Validation of Cytotoxic Assay (AID 588349)
Method in brief: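 Toxicity of test compounds toward HEK293 cells is scored from cellular ATP content measured by CellTiter Glo. Cells receive titrated doses and incubate 72 hr at 37 degrees C beforehand.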

[7] = qHTS for Inhibitors of ATXN expression: Validation (AID 588378); also: series mostly up to about 57 µM; nearly all actives have a fitted effect of over 75% in size
Method in brief: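 Luminescence from an ATXN2-FFLuc reporter in HEK293 cells served as read-out after 24 h compound treatment at 37 degrees C; CellTiter-Fluor fluorescence was recorded first to assess viability.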

[8] = target: DNA dC->dU-editing enzyme APOBEC-3G (Homo sapiens) (UniProt Q9HC16); experiment: qHTS for inhibitors of Vif-A3G interactions: Validation (AID 588379)
Method in brief: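 Yellow fluorescence (Ex 488, Em 500-530) of Vif-coexpressing HeLa A3G-eYFP cells, scanned by Acumen cytometer, reports blocked A3G degradation. Cells plated at 700/well overnight at 37 deg C before compound addition, then a further overnight compound incubation at 37 deg C.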

Measured: Potency

Sequence of Ubiquitin carboxyl-terminal hydrolase 1 (Homo sapiens) (O94782 whole entry, looked up): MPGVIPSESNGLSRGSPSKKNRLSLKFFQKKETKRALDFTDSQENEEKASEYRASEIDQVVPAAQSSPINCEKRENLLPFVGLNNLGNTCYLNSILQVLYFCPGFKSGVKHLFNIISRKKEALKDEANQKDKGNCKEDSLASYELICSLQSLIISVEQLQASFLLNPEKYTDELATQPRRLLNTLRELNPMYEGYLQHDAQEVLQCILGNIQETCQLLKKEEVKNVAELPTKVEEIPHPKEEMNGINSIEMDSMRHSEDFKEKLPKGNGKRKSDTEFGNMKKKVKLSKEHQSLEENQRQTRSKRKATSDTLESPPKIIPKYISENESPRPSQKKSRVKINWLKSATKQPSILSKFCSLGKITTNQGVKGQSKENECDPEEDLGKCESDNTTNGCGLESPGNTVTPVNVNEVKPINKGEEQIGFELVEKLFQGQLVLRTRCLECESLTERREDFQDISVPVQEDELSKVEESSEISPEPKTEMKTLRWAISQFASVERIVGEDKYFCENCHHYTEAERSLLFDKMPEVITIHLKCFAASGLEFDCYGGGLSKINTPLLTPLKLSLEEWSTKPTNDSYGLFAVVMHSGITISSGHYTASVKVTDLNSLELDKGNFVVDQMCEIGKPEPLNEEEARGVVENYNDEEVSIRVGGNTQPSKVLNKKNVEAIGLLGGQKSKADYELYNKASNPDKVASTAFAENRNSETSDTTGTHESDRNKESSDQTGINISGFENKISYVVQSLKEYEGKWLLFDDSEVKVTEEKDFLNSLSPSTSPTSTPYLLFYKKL
Sequence of phosphoglycerate mutase (Leishmania major) (Q4Q090 1-553): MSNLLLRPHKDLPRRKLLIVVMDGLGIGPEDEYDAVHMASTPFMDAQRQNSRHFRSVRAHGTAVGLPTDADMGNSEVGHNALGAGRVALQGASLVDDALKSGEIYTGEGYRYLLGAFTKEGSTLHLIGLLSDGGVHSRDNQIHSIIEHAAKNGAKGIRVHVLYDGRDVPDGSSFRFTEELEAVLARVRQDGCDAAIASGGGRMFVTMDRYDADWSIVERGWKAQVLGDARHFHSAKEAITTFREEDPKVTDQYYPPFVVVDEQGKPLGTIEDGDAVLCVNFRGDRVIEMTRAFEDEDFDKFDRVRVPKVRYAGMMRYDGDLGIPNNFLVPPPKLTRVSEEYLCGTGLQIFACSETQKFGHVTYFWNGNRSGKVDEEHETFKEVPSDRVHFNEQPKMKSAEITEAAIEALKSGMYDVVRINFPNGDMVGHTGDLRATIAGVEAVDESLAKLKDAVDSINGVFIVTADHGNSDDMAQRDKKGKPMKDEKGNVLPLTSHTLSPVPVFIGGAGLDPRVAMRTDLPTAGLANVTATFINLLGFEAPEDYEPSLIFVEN
Sequence of Phosphoglycerate kinase, glycosomal (Trypanosoma brucei brucei) (P07378 whole entry, looked up): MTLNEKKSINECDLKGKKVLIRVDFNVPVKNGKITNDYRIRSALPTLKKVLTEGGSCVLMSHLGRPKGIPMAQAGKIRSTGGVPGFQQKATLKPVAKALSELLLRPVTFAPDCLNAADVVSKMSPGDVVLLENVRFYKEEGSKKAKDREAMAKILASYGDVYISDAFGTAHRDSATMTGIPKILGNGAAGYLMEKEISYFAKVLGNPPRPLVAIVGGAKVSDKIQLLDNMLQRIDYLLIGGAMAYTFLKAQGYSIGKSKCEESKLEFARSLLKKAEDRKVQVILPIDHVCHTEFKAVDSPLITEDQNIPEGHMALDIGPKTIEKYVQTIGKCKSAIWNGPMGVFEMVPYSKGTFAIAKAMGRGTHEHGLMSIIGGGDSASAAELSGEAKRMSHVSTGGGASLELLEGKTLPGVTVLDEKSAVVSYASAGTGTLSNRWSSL
Sequence of Peptidyl-prolyl cis-trans isomerase NIMA-interacting 1 (Homo sapiens) (Q13526 whole entry, looked up): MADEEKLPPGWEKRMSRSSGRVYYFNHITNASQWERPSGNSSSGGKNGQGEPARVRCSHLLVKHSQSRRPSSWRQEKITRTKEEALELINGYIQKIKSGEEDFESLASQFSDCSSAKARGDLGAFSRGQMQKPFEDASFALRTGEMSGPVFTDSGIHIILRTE
Sequence of DNA dC->dU-editing enzyme APOBEC-3G (Homo sapiens) (Q9HC16 whole entry, looked up): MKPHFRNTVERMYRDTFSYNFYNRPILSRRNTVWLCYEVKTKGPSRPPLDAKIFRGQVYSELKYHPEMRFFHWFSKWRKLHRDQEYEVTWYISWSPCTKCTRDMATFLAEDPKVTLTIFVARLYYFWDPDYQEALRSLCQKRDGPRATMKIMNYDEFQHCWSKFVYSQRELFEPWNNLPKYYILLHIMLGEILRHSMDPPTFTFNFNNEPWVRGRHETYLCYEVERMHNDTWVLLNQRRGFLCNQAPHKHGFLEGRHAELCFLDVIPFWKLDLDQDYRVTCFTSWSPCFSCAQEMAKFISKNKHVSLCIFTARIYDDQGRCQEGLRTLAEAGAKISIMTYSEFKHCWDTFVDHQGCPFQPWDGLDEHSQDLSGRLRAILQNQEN

CC(C)(C)NCC(O)COc1nsnc1N1CCOCC1 (centres undefined)
inactive: [1]

CN(C)c1nc(N)c(C(=O)N=C(N)N)nc1Cl
not listed: [7] | [8]
inactive: all other assays above

Cn1c(=O)c2[nH]c(-c3ccccc3)nc2n(C)c1=O
not listed: [8]
inactive: all other assays above

CC(=O)N[C@H](C(=O)O)C(C)(C)SN=O
not listed: [8]
inactive: all other assays above

NCCCCC(=O)O
not listed: [8]
inactive: all other assays above

CO/N=C(\C(=O)N[C@@H]1C(=O)N2C(C(=O)O)=C(COC(C)=O)CS[C@H]12)c1csc(N)n1 (stereo in doubt)
inactive: [1]

O=c1[nH]c2cc(Cl)c(Cl)cc2[nH]c1=O
not listed: [8]
inactive: all other assays above

CCN1/C(=C/C(C)=O)Sc2ccc(OC)cc21
not listed: [7] | [8]
inactive: all other assays above

CC(COc1ccc(/C=C/c2ccccc2)cc1)[N+](C)(C)C (centres undefined)
not listed: [8]
inactive: all other assays above

C=C[C@@H]1CN2CC[C@@H]1C[C@H]2[C@H](O)c1ccnc2ccc(OC)cc12
inactive: [1] | [2] | [3] | [4]

COc1cc(C(O)CO)ccc1OS(=O)(=O)O (centres undefined)
not listed: [8]
inactive: all other assays above

CN(C)CCC(c1ccc(Cl)cc1)c1ccccn1 (centres undefined)
inactive: [1] | [2] | [3] | [4] | [5]

CC(C)Cc1ccc([C@H](C)C(=O)O)cc1
not listed: [8]
inactive: all other assays above

CN[C@H](CC(C)C)C(=O)N[C@H]1C(=O)N[C@@H](CC(N)=O)C(=O)N[C@H]2C(=O)N[C@H]3C(=O)N[C@H](C(=O)N[C@H](C(=O)O)c4cc(O)cc(O)c4-c4cc3ccc4O)[C@H](O)c3ccc(c(Cl)c3)Oc3cc2cc(c3O[C@@H]2O[C@H](CO)[C@@H](O)[C@H](O)[C@H]2O[C@H]2C[C@](C)(N)[C@H](O)[C@H](C)O2)Oc2ccc(cc2Cl)[C@H]1O
inactive: [1]

CN1C2CCC1CC(OC(=O)C(O)c1ccccc1)C2 (centres undefined)
not listed: [8]
inactive: all other assays above

N=C(N)SCCc1ccc(CCSC(=N)N)cc1
not listed: [8]
inactive: all other assays above

Nc1ccn([C@@H]2O[C@H](CO)[C@@H](O)[C@@H]2O)c(=O)n1
inactive: [1]

NCCCS(=O)(=O)O
not listed: [8]
inactive: all other assays above

CC(=O)SCC[N+](C)(C)C
not listed: [8]
inactive: all other assays above

NO
not listed: [8]
inactive: all other assays above

Oc1ccc(C2CNCc3sccc32)cc1O (centres undefined)
inactive: [1] | [2] | [3] | [4] | [5]

Fc1cccc(/C=N/N=C/c2cccc(F)c2)c1
not listed: [8]
inactive: all other assays above

CC1CN(S(=O)(=O)c2cccc3cnccc23)CCN1 (centres undefined)
not listed: [8]
inactive: all other assays above

O=C(O)CC1CCCc2ccccc2C1O (centres undefined)
not listed: [8]
inactive: all other assays above

COc1ccccc1CNCCCCCCNCCCCCCCCNCCCCCCNCc1ccccc1OC
not listed: [6] | [8]
inactive: all other assays above

CCCN(CC1CC1)c1nc(C)nc(Nc2c(Cl)cc(Cl)cc2Cl)c1Cl
inactive: all assays above

OC[C@H]1O[C@@H](n2cnc3c(NC4CCCCC4)ncnc32)[C@H](O)[C@@H]1O
not listed: [8]
inactive: all other assays above

C[C@@H](CN1CCC(Cc2ccccc2)CC1)[C@@H](O)c1ccc(O)cc1
inactive: all assays above

From PubChem BioAssay (NCATS)
